High-throughput results: PubChem, The Scripps Research Institute Molecular Screening Center
MITF inh: inhibitors of human MITF | inhibition, % at 2.6 µM | hit rate 0.91% among 650,000 | AlphaScreen MITF homodimerization, bead proximity signal; in the data active = inhibition above about 50%;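 note: 0% = vehicle wells with protein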
Target sequence (O75030 whole entry, looked up): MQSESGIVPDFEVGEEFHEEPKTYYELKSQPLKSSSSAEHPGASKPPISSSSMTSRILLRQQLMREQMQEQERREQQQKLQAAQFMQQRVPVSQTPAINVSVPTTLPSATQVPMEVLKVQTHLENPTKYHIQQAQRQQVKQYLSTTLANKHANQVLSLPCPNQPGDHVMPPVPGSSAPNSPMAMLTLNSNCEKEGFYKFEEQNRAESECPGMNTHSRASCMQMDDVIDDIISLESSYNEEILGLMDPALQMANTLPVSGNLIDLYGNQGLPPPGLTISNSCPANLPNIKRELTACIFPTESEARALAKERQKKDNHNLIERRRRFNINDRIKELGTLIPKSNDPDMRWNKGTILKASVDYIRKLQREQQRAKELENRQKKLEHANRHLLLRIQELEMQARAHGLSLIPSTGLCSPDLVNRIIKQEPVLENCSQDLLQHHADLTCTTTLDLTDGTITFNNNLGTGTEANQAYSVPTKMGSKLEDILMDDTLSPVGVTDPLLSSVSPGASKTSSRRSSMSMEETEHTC
FBW7 activator: activators of human E3 ligase FBW7; Q969H0; AID 1259310; hit rate 0.13% among 650,000; normalized activity (activation), % at 26.1 µM; AlphaScreen FBW7–phospho-cyclin E peptide binding, activator screen; in the data active = normalized activity above about 1.9%;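 note: purified mutant Fbw7 with reduced substrate affinity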
TEAD-YAP inh: TEAD-YAP interaction inhibition. HEK-TIYL cells, TEAD-Gal4/YAP UAS-luciferase luminescence. inhibition, % at 9.12 µM. hit rate 1.4% among 640,000. AID 1259422; in the data active = inhibition above about 32%;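 note: 0% = median of test compound wells and 100% = reference inhibitor wells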
GPR151 activ: human GPR151 activation | Q8TDV0 | PathHunter beta-arrestin GPR151 cells, luminescence | activation, % at 11.2 µM | hit rate 1% among 650,000; in the data active = activation above about 4.9%;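 note: 0% = median of compound wells and 100% = cells with positive control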
* marks the source's active call; other numbers are inactive results. This is a sample that favours compounds with a hit; in the whole collection about 3.4% have one here.

SMILES | MITF inh | FBW7 activator | TEAD-YAP inh | GPR151 activ
O=C1NC(=S)N/C1=C/c1ccc(O)c(O)c1 | 87* | 0 | 17 | 1
O=C(Nc1ccc2c(c1)OCCO2)c1ccccc1NC(=S)NCCN1CCOCC1 | -7 | 0 | 73* | -8
CCN(CC)C(=O)C1CCCN(c2nc(NCCOc3ccccc3)c3ncn(Cc4ccc(C(F)(F)F)cc4)c3n2)C1 (configuration not stated) | 10 | 0 | 0 | 0
Cc1cc(=O)[nH]c(N/N=C/c2c(O)ccc3ccccc23)n1 | 62* | -1 | 89* | -1
O=C(CSc1ccc2nnc(-c3cccnc3)n2n1)N1CCCCCC1 | 10 | 0 | 2 | -1
N=C1c2ccccc2C(=O)C1c1ccccc1 (configuration not stated) | 65* | 0 | -33 | 0
CCOC(=O)c1sc2nc(SCc3cccc(F)c3)n(CCc3ccc(OC)c(OC)c3)c(=O)c2c1C | 3 | 0 | -11 | -1
CN1CCN(c2ccc(-c3nc(NC4CC4)c4ncn(-c5ccsc5)c4n3)cc2)CC1 | 5 | 0 | 49* | 1
COc1ccc(C(=O)NNC(=O)COc2ccc(Br)cc2)cc1OC | 3 | 0 | -6 | -1
Fc1ccc(-c2cnc3ccc(NCc4cccs4)nn23)cc1 | -16 | 0 | -4 | 0
Nc1nccc(-c2ccc3nc(C4COc5ccc(F)cc5C4)[nH]c3c2)n1 (configuration not stated) | 2 | 0 | 43* | -1
COc1ccccc1C1CC(=O)Nc2cc3c(cc21)OCO3 (configuration not stated) | 11 | 0 | 53* | -1
CC(=O)Nc1ccc(Nc2cc(C)nc3ncnn23)cc1 | 6 | 1 | 11 | 0
COc1ccc(/C=C2/C(=O)ON=C2c2ccccc2)cc1OC | 65* | -1 | -26 | 2
Nc1cccc(-c2nc(NCCCN3CCCC3=O)c3ncn(-c4ccccc4)c3n2)c1 | 5 | 0 | 59* | 0
COc1ccc(C(=O)Nn2c(SCC(=O)Nc3ccc(C)cc3)nc3ccccc3c2=O)cc1 | -5 | 0 | 88* | -1
NC(=O)c1ccsc1NC(=O)c1ccc2c(c1)CCCC2 | 6 | 0 | 58* | -10
CC1CCc2c(sc(NC(=O)c3cccs3)c2C(=O)O)C1 (configuration not stated) | 1 | 0 | 61* | 1
CC1CCN(C(=O)CCl)c2ccccc2S1 (configuration not stated) | 15 | 0 | 67* | 0
O=C1C(c2ccc(F)cc2)N(C2CCCC2)C(=O)CN1C1CCCCC1 (configuration not stated) | -5 | 0 | -6 | 0
CC1=NN(c2cccc(C(=O)O)c2)C(=O)/C1=C\c1ccccc1O | 57* | -1 | -25 | 1
CC(C)C(=O)Nc1ccc2oc(-c3ccccc3F)nc2c1 | -6 | 0 | 72* | -4
O=C(Nc1ccc(-c2nc3ccccc3[nH]2)cc1)C1CCCN(Cc2cccnc2)C1 (configuration not stated) | 5 | 0 | -17 | 1
CC(=O)c1cccc(-c2nc(NCCc3ccc(O)cc3)c3ncn(-c4ccccc4)c3n2)c1 | 12 | 0 | 72* | 1
CCOC(=O)C1=C(C)N=c2s/c(=C/c3cc(Br)c(Br)o3)c(=O)n2C1c1cccs1 (configuration not stated) | 3 | 0 | -10 | -1
SMILES | MITF inh | FBW7 activator | TEAD-YAP inh | GPR151 activ
CC(C)OCCNC(=O)C1CC(Cc2ccc(F)cc2)=NO1 (configuration not stated) | 0 | 0 | -26 | 1
CN1CCN(c2ncnc3c2cnn3-c2ccc(Cl)cc2)CC1 | -12 | 0 | 67* | -1
CC(C)NC(=O)c1cc(-c2ccc(O)cc2)on1 | 2 | 1 | 43* | -2
COc1ccc(S(=O)(=O)N2CCOc3ccccc32)cc1 | 19 | 0 | 49* | 1
COc1ccc(C2CC(=O)C3=C(C2)NC(C)=C(C(=O)OC(C)C)C3c2cccc(Cl)c2)cc1OC (configuration not stated) | 5 | 1 | 46* | 0
CC(=O)Nc1nc(-c2ccc3c(c2)NC(=O)CO3)cs1 | 6 | 0 | 58* | 0
Cc1cc(C(=O)CSc2nnc3ccccn23)c(C)n1C1CCCCC1 | 8 | 0 | 60* | -2
CCOC(=O)c1cc2cccc(NS(=O)(=O)c3cccs3)c2[nH]1 | 6 | 0 | 4 | -2
COc1ccc(O)c(/C=N/NC(=O)/C(=C\c2cccs2)NC(=O)c2ccccc2)c1 | 10 | 0 | 58* | 2
CCOC(=O)c1c(NC(=O)COc2cc(C)c(Cl)c(C)c2)sc2c1CCCC2 | -11 | 0 | -1 | 0
Cc1ccc(C(=O)CN(C(=O)CCl)c2ccccc2)cc1 | 1 | 0 | 36* | -1
O=C(Cc1ccccc1Cl)Nc1nc2c(s1)CCCC2 | 2 | 0 | 17 | 2
Cc1ccc(S(=O)(=O)Nc2ccccc2C(=O)Nc2ccc(C(=O)O)cc2)cc1 | -4 | 0 | -10 | 1
CC(C)c1ccc(C(O)Cc2nc3ccccc3n2C)cc1 (configuration not stated) | -1 | -1 | -9 | 1
O=C(NCc1ccccc1F)C1CCN(C(=O)N2CCOc3ccccc32)CC1 | 7 | 1 | -1 | -3
CCOC(=O)C1C(=O)C=C(c2cccc(OC)c2)CC1c1ccccc1C (configuration not stated) | -4 | 0 | 9 | 1
